Screening data deposited in PubChem BioAssay by National Center for Advancing Translational Sciences (NCATS).
The sample as a whole holds a higher share of hits than the screen did.
KDM5B inh: blocks human KDM5B histone demethylase activity | Q9UGL1 | KDM5B demethylase, FDH-coupled NADH fluorescence (FDH is formaldehyde dehydrogenase) | Potency, µM (series often up to 57.7 µM), usual class: inhibitors | 2.6% of 220,000 active; active = well fitted inhibition curve with a large enough effect; note: nearly all actives have a fitted effect of over 70% in size
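Here, H3K4me3 peptide (12.5 µM in substrate mix) is demethylated by KDM5BΔAP, 200 nM final, after 10 min compound exposure. Formaldehyde product is coupled through FDH (0.25 U/mL in mix) to NADH fluorescence; 30-min ΔRFU feeds dose-response curves.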
Of the large screens only hits and unclear results are named; the others gave an inactive call.

COc1ccccc1N1CCN(c2cc(C)nc3nc(-c4ccc(C)cc4)nn23)CC1	none
Cc1ccccc1CN1CCC(CN(Cc2cccnc2)C(=O)CN2CCOC2=O)CC1	none
Cc1ccc(NC(=O)c2ccc(=O)n(CCOc3ccccc3)n2)cc1F	none
N#CCCN(C(=O)CSc1nc(CN2CCOCC2)nc2ccccc12)c1ccc(F)cc1	none
COc1ccc(CCNC(=O)c2cc(-c3ccccc3O)n[nH]2)cc1OC	none
COc1cccc(CN2Cc3nc(-c4cncnc4)ccc3OCC2=O)c1	none
CC(=O)N1CCN(c2nc3ncccc3o2)CC1	KDM5B inh 32µM
COc1ccc(Nc2nccc3c(=O)cc(N4CCOCC4)oc23)cn1	KDM5B inh 32µM
Cc1cn2nc(C(=O)Nc3ccccc3)cc2c(N(C)Cc2ccccc2)n1	KDM5B inh 28µM
COc1ccc(NC(=O)CN(C)S(=O)(=O)c2cnc[nH]2)cc1	none
CCn1ccc(C(=O)N2CCC(c3nn(C)c4c3COCC4)CC2)n1	none
Fc1ccccc1-c1noc(-c2nc(-c3cnccn3)no2)n1	none
O=c1c2c3c(nn2ccn1Cc1cc(F)ccc1F)CCCC3	none
COC(=O)CN1C(=O)CSc2ccc(S(=O)(=O)Nc3cccc(OC)c3)cc21	none
Cc1oc2ccn(Cc3ccc(F)cc3)c(=O)c2c1C(=O)N1CCN(c2ccccn2)CC1	KDM5B inh 22.4µM
O=C(NC1CCN(c2cc(-c3cccs3)[nH]n2)CC1)c1ccc(F)c(F)c1	none
COc1cccc(CN2CCNc3cnc(Nc4ccccc4)cc3C2)c1	KDM5B inh 35µM
COCCNC(=O)c1nn(-c2ccc(C)cc2)c(=O)c2c1c1ccccc1n2C	none
COc1ccc(-c2noc(-c3ccc(N4CCCOCC4)nc3)n2)cc1	KDM5B inh 32µM
COc1cc(OC)cc(C(=O)NCC2CCCN(C/C=C/c3ccccc3OC)C2)c1 (stereo not given)	none
COc1ccccc1-n1cc(-c2ccnc(N3CC(n4cccn4)C3)n2)cn1	KDM5B inh 32µM
Cc1ccccc1CNC(=O)CCc1ccnc(N2CCOCC2)c1	KDM5B inh 22µM
CN(C)c1cccc(Nc2cc3c(cn2)CN(Cc2ccccc2)CCN3)c1	none
CCOCC(=O)N1CCC2(CC1)CC(c1ccccc1)C(=O)N2C (stereo not given)	none
COc1cc(OC)c(Nc2nc3ccccc3nc2NS(=O)(=O)c2ccccc2)cc1Cl	none
c1csc(-c2ccnc(N[C@H]3CO[C@H]4[C@@H]3OC[C@@H]4NCC3CCCCC3)n2)c1	KDM5B inh 40µM
Cc1cc2cc(NC(=O)c3ccc(C)c(C)c3)ccc2[nH]1	none
Cc1cccn2cc(C(=O)N3CCC4(CCCN(CC5CCC5)C4=O)C3)nc12 (stereo not given)	none
CCc1nc2ccccc2c(C(=O)OCC(=O)NC23CC4CC(CC(C4)C2)C3)c1C	none
c1ccc(CNCCN2CCCC2)cc1	none
COC[C@@H]1CN(C(=O)c2ccccc2)C[C@H]1c1nc(C2CC2)no1	none
O=C(O)c1cccc(OCc2nnnn2-c2ccc(Cl)c(Cl)c2)c1	none
Cn1ccc2c(C(=O)NCc3cccnc3)nc(-c3ccccc3C(F)(F)F)cc21	KDM5B inh 35.5µM
O=C(OCc1cccc(Br)c1)c1ccc(O)cc1	none
O=C(CCC1CCN(S(=O)(=O)c2cccc(F)c2)CC1)NCCN1CCOCC1	none
Cc1ccc(S(=O)(=O)/C(C#N)=C\c2ccc(F)cc2)cc1	none
O=C(NCc1nnc2n1CCC2)c1ccc2nc(-c3ccc(F)cc3)cn2c1	KDM5B inh 31.6µM
CCc1ccccc1-n1nc(-c2c(C)nc3scc(CC(=O)N4CCCC4)n3c2=O)cc1C	KDM5B inh 32µM
CNC(=S)NNC(=O)C1CCCCC1	none
COCCNC(=O)[C@H]1C[C@H](Oc2ccccc2)CN1C(=O)COc1ccc(F)cc1	none
COc1ccc(N2C(=O)CSC23CCN(C(=O)c2ccccc2Br)CC3)cc1	KDM5B inh 35.5µM
CC1CCN(CC(=O)N2CCN(S(=O)(=O)c3ccccc3F)CC2)CC1	none
O=C(CNC(=O)c1cc(-c2cccs2)nc2ccccc12)NC1CC1	none
Cc1cc2nc(-c3cccc(NC(=O)COc4ccccc4)c3)oc2cc1C	none
COCc1ccc2c(c1)c(OC(C)(C)C(=O)NCc1ccncc1)nn2Cc1ccccc1	none
CCNC(=O)N[C@H]1[C@H](O)[C@H](O)C[C@@H]1c1ccncc1	none
Cc1oc2ccn(Cc3ccc(F)cc3)c(=O)c2c1C(=O)O	none
COc1ccccc1-c1nc2nccc(-c3ccccc3)n2n1	none
O=C(O)CCC(=O)N[C@H]1CCN2C(=O)c3cc(-c4ccccc4F)ccc3NC(=O)[C@H]12	none
CC(C)CC(=O)Nc1ccccc1	none
CCOc1cc(=O)n2c(c1C(=O)Nc1ccc(Cl)c(F)c1)CCCC2	none
Fc1ccc(Oc2nc3ccccc3s2)c(Br)c1	none
COc1ccc(C2(C(=O)N3CCC(F)CC3)CCOCC2)cc1	none
Clc1cccc(CSc2nc3ncccc3[nH]2)c1	none
CCCc1noc(-c2nc(-c3ccccc3F)no2)n1	none
CC(C)C(=O)Nc1ccc(F)cc1F	none
CN(Cc1ccccc1)Cc1nnc2cc(-c3nc(-c4ccccc4)no3)ccn12	KDM5B inh 28.2µM
COCCn1ccc2c(C3=CCOCC3)nc(-c3cccc4[nH]ncc34)cc21	KDM5B inh 28.2µM
COc1cncc(Nc2ncc(-c3cccc(F)c3)c3c2OCC3)c1	KDM5B inh 31.6µM
CCN(CC)Cc1ccccc1CNC(=O)c1nn(C)c(=O)c2ccccc12	none
COc1ccc(Nc2nnc(SCC(=O)c3ccccc3)s2)cc1	none
CCC[C@H]1C[C@H]1C(=O)N1CCC2(CCC(=O)N(CC(N)=O)C2)CC1	none
CC(=O)N1CCCN(C(=O)c2ccc3c(c2)NC(C)(COc2cccnc2)CO3)CC1 (stereo not given)	none
Cc1ccc(CN(C)C(=O)C2CCN(c3ccc(C(F)(F)F)cn3)CC2)c(C)c1	none
COc1ccc(-c2csc3ncnc(Nc4cccc(F)c4)c23)cc1	none
COc1ccc(-n2nc(C(=O)NCC(=O)N3CCN(c4ccccn4)CC3)c3ccccc3c2=O)c(OC)c1	none
CC1CCc2noc(NC(=O)c3ccc(Cl)cc3)c2C1 (stereo not given)	none
CSc1ccc(C2=NN(S(=O)(=O)c3ccccc3)C(c3ccc4nccnc4c3)C2)cc1 (stereo not given)	none
Cc1ccc(C(=O)NC2CCCCC2C)c(C)c1 (stereo not given)	none
CC(C)CC(=O)N1C[C@@H](Oc2cccnc2)C[C@H]1C(=O)NC1CC1	none
Cc1noc(C)c1-c1cnc(Nc2ccccc2)c2c1CCO2	KDM5B inh 35.5µM
COc1ccc(N2CCN(C(=O)COc3cccc(-c4nnc5n4CCCC5)c3)CC2)cc1	none
COc1cccc(Nc2nccc3c(=O)cc(-c4ccccn4)oc23)c1	none
CN1CCCCC1CCNC(=O)c1ccc(N2CCOCC2)nc1 (stereo not given)	none
